Assay results reported in PubChem BioAssay (NCI).
Several values for one entry are separate records, joined by “and”; a condition that tells them apart may be missing. Identical values can stand only once. The panel holds about 83,000 compounds, 20% with a hit somewhere; the sample as a whole holds those more often.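 Each cell line was grown in a 96-well plate and treated with one concentration of compound for 48 hours. Values below 10 were considered active.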 A number with no mark means an inactive call. Activity calls are given as the source filed them.

System: MDA-MB-468 breast
Assay: NCI-60 one-dose screen, 48 h (100 = growth as untreated, 0 = no growth, -100 = all killed)
Settings: 10 µM unless noted

| Compound | growth |
| --- | --- |
| Cc1nc2ccccc2n1CC1NC(=O)NC1=O (stereo not given) | 97.6% |
| CC(C)(C)n1cc(-c2ccnc(NCCNS(=O)(=O)c3ccc(Cl)cc3)c2)c(-c2cccc(O)c2)n1 | 32.6% |
| Oc1ccc(CSc2nnc(-c3ccc(Br)cc3)o2)c2cccnc12 | 35.4% |
| COC(CC(F)F)c1cn(S(=O)(=O)c2ccc(C)cc2)c2ccccc12 (stereo not given) | 8.95% (active) |
| CC1(C)C(=O)/C(=C\c2cccnc2)C[C@]2(C)[C@H]3CC[C@@H]4[C@@H](C(=O)/C=C/c5ccncc5)CC[C@@]4(C)[C@]3(C)CC[C@@H]12 | -5.14% (active) |
| O=C1CC23OC(C(O)c4ccccc4N12)C1C(c2ccccc2)=NOC13 (stereo not given) | 40.9% |
| CNC(=O)c1cc(Oc2ccc(NC(=O)Nc3cc(C(C)(C)C)nn3-c3ccc4ncccc4c3)c(F)c2)ccn1 | -61.8% (active) |
| CCN1C(=O)N(CC)C2C1N=C(SC)N2/N=C/C=C/c1ccccc1OC (stereo not given) | 1.3% (active) |
| Clc1ccc(Nc2ncnc3c2sc2ncccc23)c(Cl)c1 | 22.2% |
| C=C1C(=O)O[C@H]2[C@H]1CC/C(COC(=O)NCCOCCOCC(=O)Nc1ccc(OC)c(C(N)=O)c1O)=C\CC[C@@]1(C)O[C@@H]21 | 17% |
| O=c1c(Cc2ccc(F)cc2)cc(-c2ccccc2)nn1C/C(=N/O)c1ccccc1 | 41.2% |
| CC1=C(C(=O)OCC2CCN(C(=O)OC(C)(C)C)CC2)[C@H](c2cccc(C#N)c2)C2=C(CC(C)(C)CC2=O)N1 | 59.9% |
| C=C(C)[C@@H]1CC[C@]2(C(=O)OCCOCCOCC[P+](c3ccccc3)(c3ccccc3)c3ccccc3)CC[C@]3(C)[C@H](CC[C@@H]4[C@@]5(C)CC[C@H](OC(=O)C(Cl)Cl)C(C)(C)[C@@H]5CC[C@]43C)[C@@H]12 | -53.7% (active) |
| CC1(C)CC[C@]23CC[C@]4(C)[C@H](CC[C@@H]5[C@@]6(C)C/C(=C/c7ccncc7)C(=O)C(C)(C)[C@@H]6CC[C@]54C)[C@H]2[C@H]1OC3=O | 58.8% [100 µM] |
| CN1CCN(Cc2ccc(NC(=O)c3cncc(C#Cc4cnc5ccc(NCCO)nn45)c3)cc2C(F)(F)F)CC1 | -55.5% (active) |
| Cc1c(C(=O)C(SC(=S)N2CCOCC2)SC(=S)N2CCOCC2)nnn1-c1ccc([N+](=O)[O-])cc1 | 92.7% |
| COc1ccc(Oc2nc(Nc3ccc(N4CCOCC4)cc3)ncc2NC(=O)Nc2cc(OC)cc(OC)c2)cc1 | 25.3% |
| O=C1NC(=O)/C(=C\c2ccccc2)C2=C1CCCC2 | 95.3% |
| O=C1Nc2cc(Cl)ccc2/C1=C\c1ccc(OCc2ccc([N+](=O)[O-])cc2)cc1 | 52% |
| COc1ccc2c(c1)CCCN2c1c2ccccc2nc2ccccc12 | -3.81% (active) |

| Compound | growth |
| --- | --- |
| COc1cc(C2C(C#N)=C(N)Oc3cc(O)ccc32)cc(OC)c1OC (stereo not given) | -16% (active) |
| CCN(C(=O)Nc1cccc2ccccc12)c1ccccc1 | 99.7% |
| CN1C(=O)N(C)C2(c3ccccc3)N(CC(=O)Nc3ccccc3O)C(=O)NC12c1ccccc1 (stereo not given) | 104% |
| CCCCCCCCN(CCCCCCCC)CC(O)c1cc(Cl)ccc1OC (stereo not given) | 32.6% |
| Cc1ccccc1NC(=O)/C=C/c1ccc(OCCOc2ccc3c(C)cc(=O)oc3c2)cc1 | 104% |
| CC1(C)CC[C@]2(CO)CC[C@]3(C)C(=CC[C@@H]4[C@@]5(C)CCNCC(C)(C)[C@@H]5CC[C@]43C)[C@@H]2C1 | -33.1% (active) |
| CC(C)(C)c1cc(C(C)(C)c2ccccc2)cc(Cc2cc(C(C)(C)c3ccccc3)cc(C(C)(C)C)c2O)c1O | 95.2% |
| O=C1Nc2ccccc2/C1=N/c1nc(-c2ccc(Cl)cc2)cs1 | 59% |
| CC(=O)NC(N)=S | 109% |
| COc1cc(-c2nc(N3CCN(C)CC3)c3ccccc3n2)cc(OC)c1OC | 38.4% |
| N#Cc1c(C(F)(F)F)cc(Nc2ccc3nc(NCCN4CCCC4)oc3c2)n2c1nc1ccccc12 | 34.1% |
| CCOC(=O)c1cnc2ccc(Br)cc2c1Nc1cccc(S(N)(=O)=O)c1 | 106% |
| Nc1cc(-c2c[nH]c3ccc(Br)cc23)nc2cc(-c3c[nH]c4ccc(Br)cc34)nn12 | -4.03% (active) |
| O=S(=O)(CC(O)(c1ccccc1)c1ccccc1)CC(O)(c1ccccc1)c1ccccc1 | 77.4% |
| O=C(Nc1ccccc1CNc1nc(Nc2ccc(OCCN3CCCC3)cc2)ncc1Cl)NC1CCCCC1 | 89.4% |
| C=C1C(=O)O[C@H]2[C@H]1CC/C(COC(=O)NCCCCCCCCNC(=O)OC/C1=C/CC[C@@]3(C)O[C@H]3[C@H]3OC(=O)C(=C)[C@@H]3CC1)=C\CC[C@@]1(C)O[C@@H]21 | -46.1% (active) |
| CCCCSc1nnc(-c2ccc(-c3ccc(Cl)cc3)nc2C)o1 | 107% |
| O=C(Nc1cccc(-c2nc(-c3ccc(NC(=O)c4cccs4)cc3Cl)no2)c1)Nc1ccc(NC(=O)C2CC2)c(C(F)(F)F)c1 | -84.6% (active) |
| O=C1N/C(=N/O)S/C1=C/c1cn(-c2ccccc2)nc1-c1ccccc1 | 84.6% |
| COc1ccc([N+](=O)[O-])cc1OC | 108% and 101% |
